# Assay results from PubChem BioAssay AID1004 (SRMLSC, 2008).
# Active and inactive are the calls of the source.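 Rule for the calls: active = viability at 10 µM of 29.74% or lower, 3 SD below the compound median; inactive = the rest.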
# Assay: viability of HCT116 lacking mutant beta-catenin – cell-based, DP diverse set, validation, pilot screen (AID 1004)
# Conditions: HCT116 (mutant beta-catenin deleted) viability, CellTiter-Glo, 60 h; at 10 µM; hits give low values
row,SMILES,viability
1,CC12CC3(O)OC(O1)C1(COC(=O)c4ccccc4)[C@@H]3CC21O[C@@H]1O[C@H](CO)[C@@H](O)[C@H](O)[C@H]1O,93.9% (inactive)
2,c1ccc2nc3ccccc3cc2c1,100% (inactive)
3,C[C@@]12C=Cc3occc3C1CC[C@@]13C[C@@H](CCC12)[C@@](O)(CO)C3 (some centres not stated),94.3% (inactive)
4,COC(=O)C1=C(C)NC(C)=C(C(=O)OCCNCc2ccccc2)C1c1cccc([N+](=O)[O-])c1 (configuration not stated),79.3% (inactive)
5,C=C(C)[C@H]1CC=C(CO)CC1,99.5% (inactive)
6,CC(C)C[C@H]1C(=O)N2CCC[C@H]2[C@]2(O)O[C@](NC(=O)[C@@H]3C=C4c5cccc6[nH]c(Br)c(c56)C[C@H]4N(C)C3)(C(C)C)C(=O)N12,89.9% (inactive)
7,Nc1c2c(nc3ccccc13)CCCC2,99.8% (inactive)
8,C[C@H](CCC(=O)O)[C@H]1CC[C@H]2[C@@H]3CC[C@@H]4C[C@H](O)CC[C@]4(C)[C@H]3CC[C@]12C,102% (inactive)
9,COc1cccc2c1C(=O)c1c(O)c3c(c(O)c1C2=O)C[C@@](O)(C(=O)CO)C[C@@H]3OC1C[C@@H](N)[C@H](O)[C@H](C)O1 (some centres not stated),27.4% (active)
10,COc1cc2c(c(OC)c1OC)-c1ccc(OC)c(=O)cc1[C@@H](NC(C)=O)CC2,39.6% (inactive)
11,COc1ccc(CCN(C)CCCC(C#N)(c2ccc(OC)c(OC)c2)C(C)C)cc1OC (configuration not stated),88.8% (inactive)
12,C[C@@H]1CC[C@]2(C(=O)O)CC[C@]3(C)C(=CCC4[C@@]5(C)C[C@@H](O)[C@H](O)[C@@](C)(CO)C5[C@H](O)C[C@]43C)C2[C@H]1C (some centres not stated),95.4% (inactive)
